# Measured values as given in PubChem BioAssay (NCI).
# The panel holds about 83,000 compounds, 20% with a hit somewhere; the sample as a whole holds those more often.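 Single-concentration screen, 48 h exposure, 96-well plates. Endpoint: percent growth. Below 10 = active.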 A number with no mark means an inactive call. Active and inactive are the calls of the source.
# System: SK-OV-3 ovarian
# Assay: NCI-60 one-dose screen, 48 h (100 = growth as untreated, 0 = no growth, -100 = all killed)
# Conditions: 10 µM
row,SMILES,growth
1,Cc1ccc(-n2c(C)nn3c(=O)c4c5c(sc4nc23)CN(C)CC5)cc1,95.1%
2,CN(C)c1ccc(/C=N/NC(=O)c2ccccc2Nc2cccc(C(F)(F)F)c2)cc1,100%
3,N#CC1=C(N)Oc2cc(N)ccc2C1c1cccnc1 (stereo not drawn),93.7%
4,O=C(CCCCNC(=O)c1nc(-c2ccccc2)n(-c2ccccc2)n1)NO,13.2%
5,COc1ccc(-c2cc(-c3ccc(OC)c(OC)c3)nc(SCCCC(=O)NO)n2)cc1,-21.3% (active)
6,COc1cc(C2CC(c3ccccc3)=NN2C(C)=O)cc(OC)c1OC (stereo not drawn),47.5%
7,O=C(/C=C/C=C/c1c(C2CC2)nc2ccccc2c1-c1ccc(F)cc1)c1cccs1,42.6%
8,CC(C)N(CCOc1ccc(-c2nc3sccn3c2-c2ccnc(S(C)(=O)=O)n2)cc1)C(C)C,90.3%
9,O=C(Nc1nc(-c2ccccc2)nc2c1sc(=S)n2-c1ccccc1)C(F)(F)F,91.6%
10,O=C(CSc1nnc(-c2ccc(Cl)cc2)o1)Nc1ccc(C(=O)/C=C/c2ccc(Cl)cc2)cc1,90.6%
11,C=CCn1c(SCC(=O)Nc2ccc(C(=O)/C=C/c3ccc(OC)cc3)cc2)nnc1-c1ccc(OC)c(OC)c1,98%
12,CN1CCN(CC(=O)Nc2cccc(-n3cc(-c4ccncc4)c(-c4ccc(Cl)c(O)c4)n3)c2)CC1,55.9%
13,CCc1ccc(C2=NN(c3ccc(S(C)(=O)=O)cc3)C(=O)CC2)cc1,28.7%
14,Cc1nn(-c2ccc(-c3ccc(OC(F)(F)F)cc3)cc2)c2nc(Cc3ccccc3)nc(N)c12,56.9%
15,Cn1c2ccccc2c2c3[nH][nH]c(=O)c3c3c4ccccc4[nH]c3c21,13.2%
16,CC[C@H]1OC(=O)[C@H](C)[C@@H](O[C@H]2C[C@@](C)(OC)[C@@H](O)[C@H](C)O2)[C@H](C)[C@@H](O[C@@H]2O[C@H](C)C[C@H](N(C)C)[C@H]2O)[C@](C)(OC)C/C(C)=C2/O[C@@]1(C)C=C2C,102%
17,C=C(C)[C@@H]1CC[C@]2(COCCC#N)CC[C@]3(C)[C@H](CC[C@@H]4[C@@]5(C)Cc6c([nH]c7ccccc67)C(C)(C)[C@@H]5CC[C@]43C)[C@@H]12,100%
18,CC(=O)[C@H]1CC[C@]2(C)[C@@H]1CC[C@@H]1[C@@]3(C)CC(CCC#N)(CCC#N)C(=O)C(C)(C)[C@@H]3CC[C@]12C,103%
19,O=C1c2ccccc2C(=O)c2c1ccc(C(Br)Br)c2Cl,93.4%
20,Clc1ccc(/C=C2\CCCC3C2=Nc2ccccc2NC3c2ccc(Cl)cc2)cc1 (stereo not drawn),70.9%
21,Cc1ccc(/C=C/C(=O)C(=O)/C=C/c2ccc(C)cc2)cc1,109%
22,O=C(Nc1ccccc1)Nc1ncnc2c1ncn2-c1ccccc1,44.3%
23,CCn1c(SC/C(=N/O)c2ccccc2)nnc1-c1ccccc1,89.7%
24,Cc1cc(SCc2ccccc2)nc(N)n1,108%
25,COc1cc2cc(Oc3ccc(NC(=O)Nc4ccc(Cl)c(C(F)(F)F)c4)cc3)c(C)nc2cc1OC,-4.09% (active)
26,CCCCCCCCCCCCCCCCCC[n+]1ccc2c(C)c3c(c(C)c2c1)c1cc(O)ccc1n3CC,22.2%
27,CN1CCc2c(sc3nc4n(-c5ccc(Cl)cc5)cnn4c(=O)c23)C1,91.4%
28,CN1CCc2c(sc3nc4n(-c5ccc(Cl)cc5)c(=O)[nH]n4c(=O)c23)C1,96.8%
29,C[n+]1c2ccccc2nc2ccccc21,52%

# System: IGROV1 ovarian
# Assay: as above
# Conditions: 10 µM
row,SMILES,growth
1,CC(=O)OC/C=C(/C)C[P+](c1ccccc1)(c1ccccc1)c1ccccc1,83.5%
2,CCOC(=O)c1cc(C(=O)c2cc(OC)cc(OC)c2)n2ncc3ccccc3c12,43.5%
3,C=CCN(CC=C)C(=O)[C@H](CC)[C@@H]1CC[C@@H](C)[C@@H]([C@H](C)[C@@H](O)[C@@H](C)C(=O)[C@H](CC)C2O[C@]3(C=CC(=O)[C@]4(CC[C@@](C)([C@H]5CC[C@](O)(CC)[C@H](C)O5)O4)O3)[C@H](C)C[C@@H]2C)O1 (stereo partly drawn),43.5%
4,Cc1c2c(nn1C(=O)c1nn(-c3ccc(Cl)cc3)cc1O)-c1ccccc1CC2,17.8%
5,O=C(CCn1cnc2c(cc(-c3ccccc3)n2-c2ccccc2)c1=O)Nc1ccc(F)cc1,81.3%
6,COc1ccc(-c2onc(N)c2-c2cc(OC)c3c(c2)OCO3)cc1,41.5%
7,CCCN(CCC)C(=O)[C@H](CC)[C@@H]1CC[C@@H](C)[C@@H]([C@H](C)[C@@H](O)[C@@H](C)C(=O)[C@H](CC)C2O[C@]3(C=C[C@@H](O)[C@]4(CC[C@@](C)([C@H]5CC[C@](O)(CC)[C@H](C)O5)O4)O3)[C@H](C)C[C@@H]2C)O1 (stereo partly drawn),17.1%
8,CCOC(=O)c1cc(C(=O)c2cc(OC)c(OC)c(OC)c2)n2c1ccc1c3cccnc3ccc12,67.8%
9,COc1cc(NC(=O)Nc2cnc(Nc3ccc(N4CCOCC4)cc3)nc2Oc2cccc(OC)c2)cc(OC)c1,43.4%
10,Fc1ccc2[nH]cc(-c3nc(-c4ccsc4)cs3)c2c1,85.7%
11,IC(I)I,103%
12,Cc1ccc(-n2c(C)nn3c(=O)c4c5c(sc4nc23)CN(C)CC5)cc1,101%
13,CN(C)c1ccc(/C=N/NC(=O)c2ccccc2Nc2cccc(C(F)(F)F)c2)cc1,69.1%
14,N#CC1=C(N)Oc2cc(N)ccc2C1c1cccnc1 (stereo not drawn),101%
15,O=C(CCCCNC(=O)c1nc(-c2ccccc2)n(-c2ccccc2)n1)NO,89.2%
16,COc1ccc(-c2cc(-c3ccc(OC)c(OC)c3)nc(SCCCC(=O)NO)n2)cc1,-25.1% (active)
17,COc1cc(C2CC(c3ccccc3)=NN2C(C)=O)cc(OC)c1OC (stereo not drawn),24.6%
18,O=C(/C=C/C=C/c1c(C2CC2)nc2ccccc2c1-c1ccc(F)cc1)c1cccs1,19.1%
19,CC(C)N(CCOc1ccc(-c2nc3sccn3c2-c2ccnc(S(C)(=O)=O)n2)cc1)C(C)C,96.2%
20,O=C(Nc1nc(-c2ccccc2)nc2c1sc(=S)n2-c1ccccc1)C(F)(F)F,106%

row,SMILES,growth
1,O=C(CSc1nnc(-c2ccc(Cl)cc2)o1)Nc1ccc(C(=O)/C=C/c2ccc(Cl)cc2)cc1,108%
2,C=CCn1c(SCC(=O)Nc2ccc(C(=O)/C=C/c3ccc(OC)cc3)cc2)nnc1-c1ccc(OC)c(OC)c1,94.4%
3,CN1CCN(CC(=O)Nc2cccc(-n3cc(-c4ccncc4)c(-c4ccc(Cl)c(O)c4)n3)c2)CC1,57.5%
4,CCc1ccc(C2=NN(c3ccc(S(C)(=O)=O)cc3)C(=O)CC2)cc1,37.4%
5,Cc1nn(-c2ccc(-c3ccc(OC(F)(F)F)cc3)cc2)c2nc(Cc3ccccc3)nc(N)c12,47.3%
6,Cn1c2ccccc2c2c3[nH][nH]c(=O)c3c3c4ccccc4[nH]c3c21,11%
7,CC[C@H]1OC(=O)[C@H](C)[C@@H](O[C@H]2C[C@@](C)(OC)[C@@H](O)[C@H](C)O2)[C@H](C)[C@@H](O[C@@H]2O[C@H](C)C[C@H](N(C)C)[C@H]2O)[C@](C)(OC)C/C(C)=C2/O[C@@]1(C)C=C2C,58.1%
8,C=C(C)[C@@H]1CC[C@]2(COCCC#N)CC[C@]3(C)[C@H](CC[C@@H]4[C@@]5(C)Cc6c([nH]c7ccccc67)C(C)(C)[C@@H]5CC[C@]43C)[C@@H]12,105%
9,CC(=O)[C@H]1CC[C@]2(C)[C@@H]1CC[C@@H]1[C@@]3(C)CC(CCC#N)(CCC#N)C(=O)C(C)(C)[C@@H]3CC[C@]12C,98.4%
10,O=C1c2ccccc2C(=O)c2c1ccc(C(Br)Br)c2Cl,-43.2% (active)
11,Clc1ccc(/C=C2\CCCC3C2=Nc2ccccc2NC3c2ccc(Cl)cc2)cc1 (stereo not drawn),83.1%
12,Cc1ccc(/C=C/C(=O)C(=O)/C=C/c2ccc(C)cc2)cc1,94.4%
13,O=C(Nc1ccccc1)Nc1ncnc2c1ncn2-c1ccccc1,78.5%
14,CCn1c(SC/C(=N/O)c2ccccc2)nnc1-c1ccccc1,106%
15,COc1cc2cc(Oc3ccc(NC(=O)Nc4ccc(Cl)c(C(F)(F)F)c4)cc3)c(C)nc2cc1OC,-7.69% (active)
16,CCCCCCCCCCCCCCCCCC[n+]1ccc2c(C)c3c(c(C)c2c1)c1cc(O)ccc1n3CC,6.43% (active)
17,CN1CCc2c(sc3nc4n(-c5ccc(Cl)cc5)cnn4c(=O)c23)C1,95.3%
18,CN1CCc2c(sc3nc4n(-c5ccc(Cl)cc5)c(=O)[nH]n4c(=O)c23)C1,91.4%
19,C[n+]1c2ccccc2nc2ccccc21,11%
